# Experimental data published in article PMC8384837, “Expanding the binding specificity for RNA recognition by a PUF domain”.
# Assays:
# Experiment in all cases: yeast three-hybrid, YBZ-1, SC-Leu-His + 0.5 mM 3-AT, 4 days
# Settings in all cases: tags: N-Gal4 AD-HA kept; label: inside an RPR1-promoter hybrid RNA with tandem MS2 sites; ssRNA
# PUM1 PUF domain R8-HFA = PUM1 PUF domain R8-HFA (Homo sapiens, UniProt Q14671 828-1176, N1122H;Y1123F;Q1126A)
# In short: (§1)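 Each repeat of the Pumilio-1 PUF domain was randomized at its three base-contacting residues, and these libraries were co-expressed from a centromeric plasmid with matching RNA elements in strain YBZ-1. After four days on SC-Leu (input) or SC-Leu-His + 0.5 mM 3-AT (selection), the repeat regions were PCR-amplified and Illumina-sequenced. The interaction score compares variant frequency between input and selection as a log change, computed in log2 with a pseudocount of 1 for absent variants.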
# PUM1 PUF domain R8-IRK = PUM1 PUF domain R8-IRK (Homo sapiens, UniProt Q14671 828-1176, N1122I;Y1123R;Q1126K)
# In short: as §1
# PUM1 PUF domain R3-AIE = PUM1 PUF domain R3-AIE (Homo sapiens, UniProt Q14671 828-1176, C935A;R936I;Q939E)
# In short: as §1
# PUM1 PUF domain R5-RQA = PUM1 PUF domain R5-RQA (Homo sapiens, UniProt Q14671 828-1176, C1007R;R1008Q;Q1011A)
# In short: as §1
# PUM1 PUF domain R5-GGE = PUM1 PUF domain R5-GGE (Homo sapiens, UniProt Q14671 828-1176, C1007G;R1008G;Q1011E)
# In short: as §1
# PUM1 PUF domain R5-SED = PUM1 PUF domain R5-SED (Homo sapiens, UniProt Q14671 828-1176, C1007S;R1008E;Q1011D)
# In short: as §1
# PUM1 PUF domain R5-PRR = PUM1 PUF domain R5-PRR (Homo sapiens, UniProt Q14671 828-1176, C1007P;Q1011R)
# In short: as §1
# PUM1 PUF domain R5-QSC = PUM1 PUF domain R5-QSC (Homo sapiens, UniProt Q14671 828-1176, C1007Q;R1008S;Q1011C)
# In short: as §1
# PUM1 PUF domain R5-SGC = PUM1 PUF domain R5-SGC (Homo sapiens, UniProt Q14671 828-1176, C1007S;R1008G;Q1011C)
# In short: as §1
# PUM1 PUF domain R4-DWA = PUM1 PUF domain R4-DWA (Homo sapiens, UniProt Q14671 828-1176, N971D;H972W;Q975A)
# In short: as §1
# PUM1 PUF domain R4-RIF = PUM1 PUF domain R4-RIF (Homo sapiens, UniProt Q14671 828-1176, N971R;H972I;Q975F)
# In short: as §1
# PUM1 PUF domain R8-KHA = PUM1 PUF domain R8-KHA (Homo sapiens, UniProt Q14671 828-1176, N1122K;Y1123H;Q1126A)
# In short: as §1
# PUM1 PUF domain R6-EWV = target: T1, PUM1 PUF domain R6-EWV (Homo sapiens, UniProt Q14671 828-1176, N1043E;Y1044W;Q1047V)
# T1 sequence: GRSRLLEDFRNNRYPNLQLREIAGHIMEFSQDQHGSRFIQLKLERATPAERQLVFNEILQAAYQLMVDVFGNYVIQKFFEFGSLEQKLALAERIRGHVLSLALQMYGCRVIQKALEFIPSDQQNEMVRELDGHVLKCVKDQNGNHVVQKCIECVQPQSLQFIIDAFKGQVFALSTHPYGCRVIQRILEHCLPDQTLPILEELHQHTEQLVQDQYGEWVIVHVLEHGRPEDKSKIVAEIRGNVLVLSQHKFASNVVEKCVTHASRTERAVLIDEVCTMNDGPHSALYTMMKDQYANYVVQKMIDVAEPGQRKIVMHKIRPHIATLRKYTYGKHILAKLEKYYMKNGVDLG
# In short: as §1
# PUM1 PUF domain R7-DFE = PUM1 PUF domain R7-DFE (Homo sapiens, UniProt Q14671 828-1176, S1079D;N1080F)
# In short: as §1
# PUM1 PUF domain R5-GKS = PUM1 PUF domain R5-GKS (Homo sapiens, UniProt Q14671 828-1176, C1007G;R1008K;Q1011S)
# In short: as §1
# PUM1 PUF domain R5-RSK = PUM1 PUF domain R5-RSK (Homo sapiens, UniProt Q14671 828-1176, C1007R;R1008S;Q1011K)
# In short: as §1
# PUM1 PUF domain R7-TVW = PUM1 PUF domain R7-TVW (Homo sapiens, UniProt Q14671 828-1176, S1079T;N1080V;E1083W)
# In short: as §1
# PUM1 PUF domain R3-RIY = PUM1 PUF domain R3-RIY (Homo sapiens, UniProt Q14671 828-1176, C935R;R936I;Q939Y)
# In short: as §1
# PUM1 PUF domain R3-RRK = PUM1 PUF domain R3-RRK (Homo sapiens, UniProt Q14671 828-1176, C935R;Q939K)
# In short: as §1
# PUM1 PUF domain R7-EFS = PUM1 PUF domain R7-EFS (Homo sapiens, UniProt Q14671 828-1176, S1079E;N1080F;E1083S)
# In short: as §1
sequence,measurement,setting,value
GGCUAGAACUAGUGGAUCCCCCGGCGCCCGGCGGCUCGAGCCCGGGUAAGCGUAAAUAGUCUGCAUGCCGCCGGGCGCCAUGCCUGCAGGUCGACUCUAGAAAACAUG,binding signal,PUM1 PUF domain R8-HFA,3.45 log2 enrichment (interaction score)
same,binding signal,PUM1 PUF domain R8-IRK,2.54 log2 enrichment (interaction score)
GGCUAGAACUAGUGGAUCCCCCGGCGCCCGGCGGCUCGAGCCCGGGUAAGUGUAAGUAGUCUGCAUGCCGCCGGGCGCCAUGCCUGCAGGUCGACUCUAGAAAACAUG,binding signal,PUM1 PUF domain R3-AIE,2.83 log2 enrichment (interaction score)
GGCUAGAACUAGUGGAUCCCCCGGCGCCCGGCGGCUCGAGCCCGGGUAAGUGUGAAUAGUCUGCAUGCCGCCGGGCGCCAUGCCUGCAGGUCGACUCUAGAAAACAUG,binding signal,PUM1 PUF domain R5-RQA,0.37 log2 enrichment (interaction score)
same,binding signal,PUM1 PUF domain R5-GGE,3.62 log2 enrichment (interaction score)
same,binding signal,PUM1 PUF domain R5-SED,5.49 log2 enrichment (interaction score)
same,binding signal,PUM1 PUF domain R5-PRR,2.13 log2 enrichment (interaction score)
same,binding signal,PUM1 PUF domain R5-QSC,3.71 log2 enrichment (interaction score)
same,binding signal,PUM1 PUF domain R5-SGC,2.36 log2 enrichment (interaction score)
GGCUAGAACUAGUGGAUCCCCCGGCGCCCGGCGGCUCGAGCCCGGGUAAGUGUACAUAGUCUGCAUGCCGCCGGGCGCCAUGCCUGCAGGUCGACUCUAGAAAACAUG,binding signal,PUM1 PUF domain R4-DWA,5.13 log2 enrichment (interaction score)
GGCUAGAACUAGUGGAUCCCCCGGCGCCCGGCGGCUCGAGCCCGGGUAAGUGUAAAUAGUCUGCAUGCCGCCGGGCGCCAUGCCUGCAGGUCGACUCUAGAAAACAUG,binding signal,PUM1 PUF domain R4-RIF,5.22 log2 enrichment (interaction score)
same,binding signal,PUM1 PUF domain R4-DWA,5.39 log2 enrichment (interaction score)
same,binding signal,PUM1 PUF domain R8-KHA,3.55 log2 enrichment (interaction score)
same,binding signal,PUM1 PUF domain R8-HFA,2.13 log2 enrichment (interaction score)
same,binding signal,PUM1 PUF domain R5-PRR,2.16 log2 enrichment (interaction score)
same,binding signal,PUM1 PUF domain R6-EWV,1.65 log2 enrichment (interaction score)
same,binding signal,PUM1 PUF domain R7-DFE,2.67 log2 enrichment (interaction score)
GGCUAGAACUAGUGGAUCCCCCGGCGCCCGGCGGCUCGAGCCCGGGUAAGUGUCAAUAGUCUGCAUGCCGCCGGGCGCCAUGCCUGCAGGUCGACUCUAGAAAACAUG,binding signal,PUM1 PUF domain R5-GKS,0.75 log2 enrichment (interaction score)
same,binding signal,PUM1 PUF domain R5-RQA,4.83 log2 enrichment (interaction score)
same,binding signal,PUM1 PUF domain R5-PRR,0.75 log2 enrichment (interaction score)
same,binding signal,PUM1 PUF domain R5-RSK,3.23 log2 enrichment (interaction score)
GGCUAGAACUAGUGGAUCCCCCGGCGCCCGGCGGCUCGAGCCCGGGUAAGUGAAAAUAGUCUGCAUGCCGCCGGGCGCCAUGCCUGCAGGUCGACUCUAGAAAACAUG,binding signal,PUM1 PUF domain R6-EWV,3.43 log2 enrichment (interaction score)
GGCUAGAACUAGUGGAUCCCCCGGCGCCCGGCGGCUCGAGCCCGGGUAAGUUUAAAUAGUCUGCAUGCCGCCGGGCGCCAUGCCUGCAGGUCGACUCUAGAAAACAUG,binding signal,PUM1 PUF domain R7-TVW,3 log2 enrichment (interaction score)
GGCUAGAACUAGUGGAUCCCCCGGCGCCCGGCGGCUCGAGCCCGGGUAAGUGUAAUUAGUCUGCAUGCCGCCGGGCGCCAUGCCUGCAGGUCGACUCUAGAAAACAUG,binding signal,PUM1 PUF domain R3-RIY,2.12 log2 enrichment (interaction score)
same,binding signal,PUM1 PUF domain R3-RRK,4.07 log2 enrichment (interaction score)
GGCUAGAACUAGUGGAUCCCCCGGCGCCCGGCGGCUCGAGCCCGGGUAAGUGUUAAUAGUCUGCAUGCCGCCGGGCGCCAUGCCUGCAGGUCGACUCUAGAAAACAUG,binding signal,PUM1 PUF domain R5-GKS,3.25 log2 enrichment (interaction score)
same,binding signal,PUM1 PUF domain R5-RQA,5.37 log2 enrichment (interaction score)
same,binding signal,PUM1 PUF domain R5-PRR,3.23 log2 enrichment (interaction score)
GGCUAGAACUAGUGGAUCCCCCGGCGCCCGGCGGCUCGAGCCCGGGUAAGUCUAAAUAGUCUGCAUGCCGCCGGGCGCCAUGCCUGCAGGUCGACUCUAGAAAACAUG,binding signal,PUM1 PUF domain R7-EFS,2.94 log2 enrichment (interaction score)
